The list is not random: actives were taken first. Their share in the collection is about 4.8%.
tim10-1 inh = tim10-1 yeast growth inhibition; 330,000 compounds, 2.2% hits; S. cerevisiae tim10-1 ts strain growth, BacTiter-Glo, 24 h; inhibition, % at 20 µM;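 active = inhibition of at least 40%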;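 note: mutant grown at 25 °C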
PfHsp90 set2 = growth inhibition of yeast expressing Plasmodium Hsp90; S. cerevisiae expressing PfHsp90, BacTiter-Glo ATP, 48 h; yeast lacking PDR1 and PDR3 efflux regulators; inhibition, % at 9.4 µM; 310,000 compounds, 0.32% hits; AID 504621;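 active = every replicate shows inhibition above about 80%, whatever the replicate mean, limit read from the data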
NALP1 inh = blocks the NALP1 inflammasome reconstituted in yeast | S. cerevisiae NALP1/ASC/caspase-1 growth, X-gal OD620, 72 h | inhibition, % at 10 µM | 280,000 compounds, 0.61% hits; in the data active = inhibition mostly above about 24%, no sharp cut-off; inactive = mostly below about 32%
tim23-1 inh = tim23-1 yeast growth inhibition; 330,000 compounds, 1.3% hits; inhibition, % at 20 µM; S. cerevisiae tim23-1 growth, BacTiter-Glo luminescence, 24 h;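 active = growth inhibition of the mutant yeast at or above 50%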;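 note: temperature-sensitive mutant grown at 25 °C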
SKKanGAS inh = inhibitors of SKKanGAS S. pyogenes growth in kanamycin (SK-promoter or general growth effect). inhibition, % at 7.5 µM. 300,000 compounds, 1.3% hits. BacTiter-Glo, 6 h. AID 1662;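 active = mean replicate score, as percent of positive control median, at least 50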;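 note: strain carries kanamycin resistance gene driven by streptokinase promoter and grows in 40 µg/ml kanamycin; loss of luminescence reflects streptokinase promoter inhibition or plain growth inhibition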
TIM10 inh = inhibits growth of TIM10 yeast strain; 330,000 compounds, 1.4% hits; inhibition, % at 10 µM; S. cerevisiae TIM10 strain growth, BacTiter-Glo luminescence, 24 h;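 active = inhibition of 40% or more at the single tested concentration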;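 note: wild-type TIM10 isogenic control strain grown at permissive 25 °C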
Each line names hits and unclear results; the compound was inactive in the other large screens.

Cc1cccc(OCCn2c(=S)[nH]c3ccccc32)c1	none
O=C(NC1CCCC1)C(c1ccncc1)N(C(=O)c1csnn1)c1ccccc1 (stereo not drawn)	none
COc1cccc(-c2nc(NC3CCCC3)c3ccccc3n2)c1O	PfHsp90 set2 116.9, SKKanGAS inh 55.5
Cc1cc(/C=C2\SC(=S)NC2=O)c(C)n1-c1cccc(O)c1	PfHsp90 set2 94, SKKanGAS inh 82
COc1ccc(OCC(=O)Nc2ccc(S(=O)(=O)N(C)c3ccccc3)cc2)cc1	none
CCSc1nnc(NC(=O)c2c(C)noc2C)s1	none
COc1cccc(-n2c(COc3ccc(C)cc3)nnc2SCC(=O)O)c1	none
S=c1[nH]nc(-c2cc3c(s2)-c2ccccc2CC3)o1	SKKanGAS inh 73.3
Cc1ccc(/C=C2\Oc3cc(OC(=O)N4CCOCC4)ccc3C2=O)cc1	none
CCCCC[n+]1ccn(C2=C([O-])c3ccccc3C(=O)/C2=N\S(=O)(=O)c2ccc(Br)cc2)c1	SKKanGAS inh 97
COc1cc(-c2nc(-c3ccc4c(c3)-c3ccccc3S4(=O)=O)c(-c3ccccc3)[nH]2)cc(OC)c1O	SKKanGAS inh 66 (no result: PfHsp90 set2)
Cc1ccc(-n2nc(C(=O)NCc3ccc(C)o3)c3c4ccccc4n(C)c3c2=O)cc1	NALP1 inh 38
Nc1nc(CN2CCN(c3ccccc3F)CC2)nc(N2CCCc3ccccc32)n1	none (no result: SKKanGAS inh)
O=C1/C(=C/c2cccc([N+](=O)[O-])c2)CSc2ccc(Cl)cc21	none
N#Cc1ccc(C(=O)Nc2nc(SCc3ccc(Cl)cc3)n[nH]2)cc1	SKKanGAS inh 87
CCOc1cc(/C=N/NC(=O)CNc2cccc(C)c2)ccc1OC(=O)c1ccccc1	none
CCCC(=O)NC(c1ccc(N(C)C)cc1)c1c(O)ccc2ccccc12 (stereo not drawn)	none
Cc1ccc(C2CN=NC23CCc2ccccc2C3=O)cc1 (stereo not drawn)	NALP1 inh 37
O=C(CCn1cncn1)N1CCN(S(=O)(=O)c2ccc(Cl)cc2)CC1	none
COc1cccc(-c2nnc(Nc3nc4c(F)cccc4s3)o2)c1	SKKanGAS inh 68
O=C(NC(=S)Nc1ccc(-c2nc3ncccc3o2)cc1)c1ccccc1F	SKKanGAS inh 52
CN(Cc1nc(Cc2ccccc2F)no1)Cc1cccc2ncccc12	none
CCCC[n+]1ccn(C2=C([O-])c3ccccc3C(=O)/C2=N\S(=O)(=O)c2ccccc2)c1	SKKanGAS inh 59
N#CC12CCCCC1CC1CCCCC1(C#N)N2Cc1ccccn1 (stereo not drawn)	NALP1 inh 38
CCCCOc1ccc(NC(=O)c2cnc(C)cn2)cc1	NALP1 inh 44.8
O=c1c(-c2ccco2)[n+]([O-])c2ccccc2n1OCc1ccccc1	NALP1 inh 37
N=c1n(CC(=O)c2ccc([N+](=O)[O-])cc2)c2ccccc2n1Cc1ccc(Cl)cc1	NALP1 inh 64
Cc1ccc(F)c(NC(=O)/C(C#N)=C(\O)c2ccc(C(C)(C)C)cc2)c1	SKKanGAS inh 59
COCCOC(=O)c1c(C)nc(SCC(=O)Nc2cccc3ccccc23)c(C#N)c1-c1ccco1	SKKanGAS inh 50
CC1=Nc2ccccc2/C1=C/c1sc(=N)n(-c2nccs2)c1O	SKKanGAS inh 98
COc1cccc2sc(NN)nc12	none
N#Cc1c(N)nc(Sc2ccc(Cl)cc2)c(C#N)c1-c1ccccc1Cl	SKKanGAS inh 75
CCCCNc1nc(N)nc(-c2cc(Cl)ccc2O)n1	PfHsp90 set2 103.8
C[C@H]1[C@H](C)CC[C@]2(C(=O)O)CC[C@]3(C)C(=CC[C@@H]4[C@@]5(C)C[C@@H](O)[C@H](O)C(C)(C)[C@@H]5CC[C@]43C)[C@H]12	SKKanGAS inh 103
CCOC(=O)c1cccc(NC(=O)Cn2cnc3c2c(=O)n(C)c(=O)n3C)c1	none
O=C(O)CN(C1CCCCC1)S(=O)(=O)c1ccc(F)cc1	none
CCN1CCN(c2ncc(C(=O)N3CCCc4ccccc43)c3ccccc23)CC1	none
COc1ccc(-c2csc(-n3ncc(C(=O)O)c3C(F)(F)F)n2)cc1	none
O=C(NC(=S)Nc1ccc(Cl)c(C(=O)O)c1)c1cccc(COc2ccccc2)c1	SKKanGAS inh 56
CCCCn1c(-c2ccco2)nc2oc3ccccc3c(=O)c2c1=O	SKKanGAS inh 50
CCc1c(C)nc(SCC(=O)N2CCCCC2)[nH]c1=O	none
CCN1C/C(=C\c2cccc([N+](=O)[O-])c2)C(=O)/C(=C/c2cccc([N+](=O)[O-])c2)C1	PfHsp90 set2 95 (no result: tim10-1 inh, tim23-1 inh, SKKanGAS inh, TIM10 inh)
N=C1C(c2nc3ccccc3c(=O)[nH]2)=C(O)CN1c1ccccc1	NALP1 inh 37.8 (no result: tim10-1 inh, PfHsp90 set2, tim23-1 inh, SKKanGAS inh, TIM10 inh)
Cc1cc(-c2ccccc2)n[nH]1	none
Fc1cccc(CSc2ccc3nnc(-c4ccccn4)n3n2)c1	none (no result: PfHsp90 set2)
COc1ccccc1NC(=S)N/N=C1\CC(C)(C)Oc2ccc(O)cc21	none
COc1ccc2nc(NC(=O)c3ccc(NS(=O)(=O)c4cccs4)cc3)sc2c1	SKKanGAS inh 63
CC(C)CSC1=NSC2=NC(=O)/C(=C\c3coc4ccccc4c3=O)C(=N)N12	SKKanGAS inh 61
Clc1ccccc1CN1CCN(c2ncccn2)CC1	none
Cc1nc(SCc2cccc(F)c2)c2oc3ccccc3c2n1	SKKanGAS inh 55.4
O=C(O)COc1ccccc1/C=C1\C(=O)Nc2ccc(Br)cc21	none
N#C/C(=C\c1ccncc1)c1nc2ccccc2[nH]1	none
COc1ccc(C2/C=C\CN(C(=O)c3ccccc3)CC(=O)N2Cc2ccc(F)cc2)cc1 (stereo not drawn)	SKKanGAS inh 68
CN(CC(=O)Nc1ccc(Cl)c(C(F)(F)F)c1)C(=O)CCc1nc2ccccc2c(=O)[nH]1	none (no result: PfHsp90 set2, NALP1 inh, SKKanGAS inh)
CCn1cc(C(=O)OCC(=O)c2cc(C)n(-c3cccc(C(F)(F)F)c3)c2C)c(=O)c2ccc(C)nc21	SKKanGAS inh 58.7 (no result: tim10-1 inh, tim23-1 inh, TIM10 inh)
Cc1ccc(CCS(=O)(=O)c2ccc(C(C)(C)C)cc2)cn1	none
CCn1cc(C(=O)NC(=S)Nc2ccccc2Br)cn1	SKKanGAS inh 51
CC(Sc1ncnc2sc(-c3ccccc3)cc12)C(=O)NCC1CCCO1 (stereo not drawn)	none (no result: NALP1 inh)
COc1ccc2cc(C(=O)N/N=C/c3sc4ccccc4c3O)ccc2c1	none
Cc1ccc2oc(C(=O)N3CCCCCC3)c(C)c2c1	none
COc1ccc(CCNCc2ccc(OCC(=O)N3CCCCC3)c(OC)c2)cc1OC	NALP1 inh 34
CCOC(=O)C(Cc1ccccc1)NC(=O)CCCC(=O)c1ccccc1 (stereo not drawn)	none
CCn1cc(S(=O)(=O)Nc2nc3ccc(OC)cc3s2)cn1	none
Cc1ccc(OCCn2c(=S)[nH]c3ccccc32)c(C(C)C)c1	SKKanGAS inh 101
Cc1nc(-n2[nH]c3c(c2=O)CCCC3)[nH]c(=O)c1Cc1ccccc1	SKKanGAS inh 95
